Assay results: ChEMBL document CHEMBL1961873, “Compounds: GSK PKIS; Assays: Nanosyn kinase panel” (2012)
Where “and” joins values, the source holds several entries; their conditions need not be identical. Equal values may be shown once.

What was measured:
[1] = molecular target: T1, Serine/threonine-protein kinase D2 (Homo sapiens) (UniProt Q9BZL6); settings: at 1 µM;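 note: mean value of PRKD2 inhibition, from the GSK PKIS screening panel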
T1 sequence (whole entry): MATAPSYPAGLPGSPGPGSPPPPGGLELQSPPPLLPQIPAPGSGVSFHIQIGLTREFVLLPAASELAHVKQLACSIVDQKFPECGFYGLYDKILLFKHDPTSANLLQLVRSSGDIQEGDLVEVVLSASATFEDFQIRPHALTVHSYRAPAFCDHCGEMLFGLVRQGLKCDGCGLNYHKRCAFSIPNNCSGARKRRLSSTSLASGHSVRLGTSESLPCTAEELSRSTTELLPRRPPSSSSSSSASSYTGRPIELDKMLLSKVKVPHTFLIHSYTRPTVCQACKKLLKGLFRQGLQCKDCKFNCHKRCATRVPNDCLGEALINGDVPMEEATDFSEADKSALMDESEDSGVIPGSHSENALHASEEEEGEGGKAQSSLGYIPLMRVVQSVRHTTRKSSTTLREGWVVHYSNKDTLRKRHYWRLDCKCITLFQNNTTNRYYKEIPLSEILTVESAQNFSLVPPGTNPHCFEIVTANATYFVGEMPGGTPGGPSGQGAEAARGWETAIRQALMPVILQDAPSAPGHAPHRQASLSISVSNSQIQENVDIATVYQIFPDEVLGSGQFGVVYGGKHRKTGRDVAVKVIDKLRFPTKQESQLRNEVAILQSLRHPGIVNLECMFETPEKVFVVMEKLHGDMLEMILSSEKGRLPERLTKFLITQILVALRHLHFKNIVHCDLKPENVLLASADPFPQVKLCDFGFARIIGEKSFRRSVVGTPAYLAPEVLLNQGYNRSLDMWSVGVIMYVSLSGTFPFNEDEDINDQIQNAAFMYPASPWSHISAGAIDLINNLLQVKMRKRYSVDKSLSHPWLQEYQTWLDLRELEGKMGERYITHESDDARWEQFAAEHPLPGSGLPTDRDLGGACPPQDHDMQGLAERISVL

[2] = molecular target: T2, Serine/threonine-protein kinase D3 (Homo sapiens) (UniProt O94806); settings: at 0.1 µM
T2 sequence (whole entry): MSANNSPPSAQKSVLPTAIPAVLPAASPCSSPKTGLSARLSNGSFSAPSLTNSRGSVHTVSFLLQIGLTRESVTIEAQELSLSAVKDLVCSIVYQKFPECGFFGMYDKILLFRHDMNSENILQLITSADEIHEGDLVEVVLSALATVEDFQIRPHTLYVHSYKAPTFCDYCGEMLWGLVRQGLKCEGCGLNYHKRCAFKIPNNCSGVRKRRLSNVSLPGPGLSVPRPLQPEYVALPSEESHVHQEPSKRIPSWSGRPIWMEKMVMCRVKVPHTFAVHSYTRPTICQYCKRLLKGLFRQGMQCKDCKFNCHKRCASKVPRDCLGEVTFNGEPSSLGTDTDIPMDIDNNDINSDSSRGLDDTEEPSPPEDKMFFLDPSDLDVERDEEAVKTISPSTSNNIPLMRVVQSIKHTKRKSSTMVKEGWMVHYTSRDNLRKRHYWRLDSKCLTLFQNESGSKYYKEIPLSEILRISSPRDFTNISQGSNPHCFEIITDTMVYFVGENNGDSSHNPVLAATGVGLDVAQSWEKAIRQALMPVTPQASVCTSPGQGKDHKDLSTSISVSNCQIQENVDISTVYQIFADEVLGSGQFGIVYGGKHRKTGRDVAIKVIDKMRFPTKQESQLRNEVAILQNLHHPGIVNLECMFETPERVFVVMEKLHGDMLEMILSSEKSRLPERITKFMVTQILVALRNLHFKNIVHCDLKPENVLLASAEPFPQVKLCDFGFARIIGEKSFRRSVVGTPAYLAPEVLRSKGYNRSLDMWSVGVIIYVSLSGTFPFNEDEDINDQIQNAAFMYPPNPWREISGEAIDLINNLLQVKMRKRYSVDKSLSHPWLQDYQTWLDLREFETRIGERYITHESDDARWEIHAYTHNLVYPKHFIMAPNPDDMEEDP

[3] = molecular target: T2, Serine/threonine-protein kinase D3 (Homo sapiens); settings: at 1 µM
[4] = molecular target: T3, cGMP-dependent protein kinase 1 (Homo sapiens) (UniProt Q13976); settings: at 0.1 µM
T3 sequence (whole entry): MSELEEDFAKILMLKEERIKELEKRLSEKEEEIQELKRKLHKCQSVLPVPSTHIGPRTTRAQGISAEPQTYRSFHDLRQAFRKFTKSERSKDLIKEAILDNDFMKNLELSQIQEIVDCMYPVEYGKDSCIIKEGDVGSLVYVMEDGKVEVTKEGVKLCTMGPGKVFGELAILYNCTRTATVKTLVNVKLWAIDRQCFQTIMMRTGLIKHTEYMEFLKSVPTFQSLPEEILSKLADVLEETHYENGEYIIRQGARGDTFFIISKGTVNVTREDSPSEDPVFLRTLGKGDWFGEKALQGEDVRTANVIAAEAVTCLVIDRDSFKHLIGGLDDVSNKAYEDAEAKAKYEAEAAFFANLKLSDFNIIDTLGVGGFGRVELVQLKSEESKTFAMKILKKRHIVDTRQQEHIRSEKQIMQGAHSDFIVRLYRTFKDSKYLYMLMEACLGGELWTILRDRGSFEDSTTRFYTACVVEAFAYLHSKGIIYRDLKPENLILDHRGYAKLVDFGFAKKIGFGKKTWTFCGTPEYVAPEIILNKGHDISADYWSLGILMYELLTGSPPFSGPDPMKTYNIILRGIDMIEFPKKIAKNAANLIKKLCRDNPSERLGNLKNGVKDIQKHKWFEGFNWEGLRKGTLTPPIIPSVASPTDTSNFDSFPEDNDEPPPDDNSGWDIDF

[5] = molecular target: T3, cGMP-dependent protein kinase 1 (Homo sapiens); settings: at 1 µM
[6] = molecular target: T4, cGMP-dependent protein kinase 2 (Homo sapiens) (UniProt Q13237); settings: at 0.1 µM
T4 sequence (whole entry): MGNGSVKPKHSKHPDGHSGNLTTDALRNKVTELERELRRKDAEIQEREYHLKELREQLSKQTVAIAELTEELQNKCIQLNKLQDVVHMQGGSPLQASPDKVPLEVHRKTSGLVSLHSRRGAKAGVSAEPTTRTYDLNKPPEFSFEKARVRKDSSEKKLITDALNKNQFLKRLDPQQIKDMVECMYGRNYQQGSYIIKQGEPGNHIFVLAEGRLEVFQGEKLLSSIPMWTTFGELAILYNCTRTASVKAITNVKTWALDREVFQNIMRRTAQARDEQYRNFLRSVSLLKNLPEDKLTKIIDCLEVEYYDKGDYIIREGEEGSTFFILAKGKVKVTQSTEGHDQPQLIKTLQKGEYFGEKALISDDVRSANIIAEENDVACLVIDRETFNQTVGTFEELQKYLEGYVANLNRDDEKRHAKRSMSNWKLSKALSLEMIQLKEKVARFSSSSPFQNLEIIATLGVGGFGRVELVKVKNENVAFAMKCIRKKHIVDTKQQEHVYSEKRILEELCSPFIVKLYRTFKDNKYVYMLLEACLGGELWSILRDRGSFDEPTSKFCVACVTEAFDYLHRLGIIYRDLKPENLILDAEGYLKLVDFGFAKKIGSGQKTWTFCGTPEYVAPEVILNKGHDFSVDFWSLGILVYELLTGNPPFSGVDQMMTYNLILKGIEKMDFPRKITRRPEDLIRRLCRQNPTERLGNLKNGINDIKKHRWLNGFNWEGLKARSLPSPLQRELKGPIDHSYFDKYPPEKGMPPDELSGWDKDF

[7] = molecular target: T4, cGMP-dependent protein kinase 2 (Homo sapiens); settings: at 1 µM
[8] = molecular target: T5, cAMP-dependent protein kinase catalytic subunit PRKX (Homo sapiens) (UniProt P51817); settings: at 0.1 µM
T5 sequence (whole entry): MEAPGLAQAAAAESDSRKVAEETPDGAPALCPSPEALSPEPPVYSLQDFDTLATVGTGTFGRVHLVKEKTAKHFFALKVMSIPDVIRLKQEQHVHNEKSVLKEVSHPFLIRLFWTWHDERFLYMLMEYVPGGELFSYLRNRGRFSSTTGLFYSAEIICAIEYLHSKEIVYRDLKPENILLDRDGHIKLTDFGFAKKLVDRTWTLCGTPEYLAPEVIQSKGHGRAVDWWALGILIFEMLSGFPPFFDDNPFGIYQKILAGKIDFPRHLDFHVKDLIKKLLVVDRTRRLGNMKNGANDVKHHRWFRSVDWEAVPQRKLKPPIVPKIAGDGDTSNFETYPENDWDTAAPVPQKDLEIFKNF

[9] = molecular target: T5, cAMP-dependent protein kinase catalytic subunit PRKX (Homo sapiens); settings: at 1 µM
[10] = molecular target: Rho-associated protein kinase 1 (Homo sapiens) (UniProt Q13464); settings: at 0.1 µM
[11] = molecular target: Rho-associated protein kinase 1 (Homo sapiens) (UniProt Q13464); settings: at 1 µM
[12] = molecular target: Rho-associated protein kinase 2 (Homo sapiens) (UniProt O75116); settings: at 0.1 µM
[13] = molecular target: Rho-associated protein kinase 2 (Homo sapiens) (UniProt O75116); settings: at 1 µM
[14] = molecular target: Ribosomal protein S6 kinase alpha-1 (Homo sapiens) (UniProt Q15418); settings: at 0.1 µM
[15] = molecular target: Ribosomal protein S6 kinase alpha-1 (Homo sapiens) (UniProt Q15418); settings: at 1 µM
[16] = molecular target: Ribosomal protein S6 kinase alpha-3 (Homo sapiens) (UniProt P51812); settings: at 0.1 µM
[17] = molecular target: Ribosomal protein S6 kinase alpha-3 (Homo sapiens) (UniProt P51812); settings: at 1 µM
[18] = molecular target: Ribosomal protein S6 kinase alpha-2 (Homo sapiens) (UniProt Q15349); settings: at 0.1 µM
[19] = molecular target: Ribosomal protein S6 kinase alpha-2 (Homo sapiens) (UniProt Q15349); settings: at 1 µM
[20] = molecular target: Ribosomal protein S6 kinase alpha-6 (Homo sapiens) (UniProt Q9UK32); settings: at 0.1 µM;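 note: reported value is the mean inhibition of RSK4, from the GSK PKIS kinase inhibitor screen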
Chain of Ribosomal protein S6 kinase alpha-6 (Homo sapiens) (Q9UK32 whole entry): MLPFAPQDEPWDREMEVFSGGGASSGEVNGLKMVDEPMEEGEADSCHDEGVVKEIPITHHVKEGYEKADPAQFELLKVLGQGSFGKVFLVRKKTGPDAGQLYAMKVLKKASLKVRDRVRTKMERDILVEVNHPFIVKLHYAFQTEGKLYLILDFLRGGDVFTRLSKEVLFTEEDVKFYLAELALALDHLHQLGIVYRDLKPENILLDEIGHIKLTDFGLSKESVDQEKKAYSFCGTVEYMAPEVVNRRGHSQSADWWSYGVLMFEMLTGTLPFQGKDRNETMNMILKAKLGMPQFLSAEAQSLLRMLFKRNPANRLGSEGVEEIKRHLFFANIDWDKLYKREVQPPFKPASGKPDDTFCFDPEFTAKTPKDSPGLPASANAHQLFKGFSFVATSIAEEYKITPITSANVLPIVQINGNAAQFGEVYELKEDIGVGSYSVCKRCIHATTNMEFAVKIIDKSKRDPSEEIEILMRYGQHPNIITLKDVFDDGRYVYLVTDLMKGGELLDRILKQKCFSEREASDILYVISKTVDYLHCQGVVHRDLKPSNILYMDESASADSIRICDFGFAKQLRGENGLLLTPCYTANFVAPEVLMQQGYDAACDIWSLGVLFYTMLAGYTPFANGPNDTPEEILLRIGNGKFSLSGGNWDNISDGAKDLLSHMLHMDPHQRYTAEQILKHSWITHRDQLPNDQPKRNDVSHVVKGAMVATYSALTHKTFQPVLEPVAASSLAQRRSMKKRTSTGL

Chain of Ribosomal protein S6 kinase alpha-3 (Homo sapiens) (P51812 whole entry): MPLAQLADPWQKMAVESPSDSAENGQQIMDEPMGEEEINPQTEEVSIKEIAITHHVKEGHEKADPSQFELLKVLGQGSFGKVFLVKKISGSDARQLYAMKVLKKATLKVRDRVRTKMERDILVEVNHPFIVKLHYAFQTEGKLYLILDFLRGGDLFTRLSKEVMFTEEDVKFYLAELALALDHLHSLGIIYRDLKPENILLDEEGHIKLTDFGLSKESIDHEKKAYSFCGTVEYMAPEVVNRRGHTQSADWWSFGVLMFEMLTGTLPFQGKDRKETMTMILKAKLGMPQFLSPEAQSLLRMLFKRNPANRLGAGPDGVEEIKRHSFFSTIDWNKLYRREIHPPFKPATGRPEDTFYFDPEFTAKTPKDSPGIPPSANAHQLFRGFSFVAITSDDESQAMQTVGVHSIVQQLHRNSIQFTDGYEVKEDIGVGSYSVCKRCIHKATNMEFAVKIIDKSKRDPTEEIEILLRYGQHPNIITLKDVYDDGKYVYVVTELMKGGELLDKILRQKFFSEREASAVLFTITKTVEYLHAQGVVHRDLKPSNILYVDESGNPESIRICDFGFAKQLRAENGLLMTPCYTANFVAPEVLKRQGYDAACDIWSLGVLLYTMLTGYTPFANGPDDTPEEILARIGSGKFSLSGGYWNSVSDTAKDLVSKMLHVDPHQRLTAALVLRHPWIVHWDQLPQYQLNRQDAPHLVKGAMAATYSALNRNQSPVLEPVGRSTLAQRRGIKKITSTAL
Chain of Rho-associated protein kinase 1 (Homo sapiens) (Q13464 2-1354 limits assumed): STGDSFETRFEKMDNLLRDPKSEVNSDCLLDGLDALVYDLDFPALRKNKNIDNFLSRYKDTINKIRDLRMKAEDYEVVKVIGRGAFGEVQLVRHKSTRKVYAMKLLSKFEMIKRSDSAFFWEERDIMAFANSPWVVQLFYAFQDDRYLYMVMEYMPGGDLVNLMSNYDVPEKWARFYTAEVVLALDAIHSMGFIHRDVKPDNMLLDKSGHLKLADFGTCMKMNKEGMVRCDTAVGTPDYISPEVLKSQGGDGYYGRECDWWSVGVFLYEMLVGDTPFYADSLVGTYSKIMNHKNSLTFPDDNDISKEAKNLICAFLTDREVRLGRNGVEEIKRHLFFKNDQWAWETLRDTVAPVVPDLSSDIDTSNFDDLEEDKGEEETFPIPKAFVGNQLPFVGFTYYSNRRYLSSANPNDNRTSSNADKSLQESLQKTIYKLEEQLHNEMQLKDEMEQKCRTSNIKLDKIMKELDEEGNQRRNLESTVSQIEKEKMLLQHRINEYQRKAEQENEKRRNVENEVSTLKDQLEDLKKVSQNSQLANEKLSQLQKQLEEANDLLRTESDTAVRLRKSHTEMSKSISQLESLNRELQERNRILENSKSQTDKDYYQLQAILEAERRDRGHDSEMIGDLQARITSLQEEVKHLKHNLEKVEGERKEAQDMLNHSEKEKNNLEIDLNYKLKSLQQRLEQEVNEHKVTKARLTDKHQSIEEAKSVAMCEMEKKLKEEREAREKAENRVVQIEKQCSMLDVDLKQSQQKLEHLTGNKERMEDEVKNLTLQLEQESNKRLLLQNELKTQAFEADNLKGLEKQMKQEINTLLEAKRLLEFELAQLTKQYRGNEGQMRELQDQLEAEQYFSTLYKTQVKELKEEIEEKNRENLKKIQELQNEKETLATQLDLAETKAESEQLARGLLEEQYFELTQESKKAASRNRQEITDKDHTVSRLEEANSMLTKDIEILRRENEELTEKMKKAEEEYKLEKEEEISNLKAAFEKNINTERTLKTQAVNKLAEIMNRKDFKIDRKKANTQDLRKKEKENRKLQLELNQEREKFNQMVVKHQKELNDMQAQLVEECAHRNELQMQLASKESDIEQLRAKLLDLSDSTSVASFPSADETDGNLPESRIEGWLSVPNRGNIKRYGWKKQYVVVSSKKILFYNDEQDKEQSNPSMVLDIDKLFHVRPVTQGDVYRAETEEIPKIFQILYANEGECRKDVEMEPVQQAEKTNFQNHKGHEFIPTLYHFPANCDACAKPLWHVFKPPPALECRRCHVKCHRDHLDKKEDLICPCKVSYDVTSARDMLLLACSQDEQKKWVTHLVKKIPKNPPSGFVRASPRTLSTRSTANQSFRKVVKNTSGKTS
Chain of Rho-associated protein kinase 2 (Homo sapiens) (O75116 whole entry, looked up): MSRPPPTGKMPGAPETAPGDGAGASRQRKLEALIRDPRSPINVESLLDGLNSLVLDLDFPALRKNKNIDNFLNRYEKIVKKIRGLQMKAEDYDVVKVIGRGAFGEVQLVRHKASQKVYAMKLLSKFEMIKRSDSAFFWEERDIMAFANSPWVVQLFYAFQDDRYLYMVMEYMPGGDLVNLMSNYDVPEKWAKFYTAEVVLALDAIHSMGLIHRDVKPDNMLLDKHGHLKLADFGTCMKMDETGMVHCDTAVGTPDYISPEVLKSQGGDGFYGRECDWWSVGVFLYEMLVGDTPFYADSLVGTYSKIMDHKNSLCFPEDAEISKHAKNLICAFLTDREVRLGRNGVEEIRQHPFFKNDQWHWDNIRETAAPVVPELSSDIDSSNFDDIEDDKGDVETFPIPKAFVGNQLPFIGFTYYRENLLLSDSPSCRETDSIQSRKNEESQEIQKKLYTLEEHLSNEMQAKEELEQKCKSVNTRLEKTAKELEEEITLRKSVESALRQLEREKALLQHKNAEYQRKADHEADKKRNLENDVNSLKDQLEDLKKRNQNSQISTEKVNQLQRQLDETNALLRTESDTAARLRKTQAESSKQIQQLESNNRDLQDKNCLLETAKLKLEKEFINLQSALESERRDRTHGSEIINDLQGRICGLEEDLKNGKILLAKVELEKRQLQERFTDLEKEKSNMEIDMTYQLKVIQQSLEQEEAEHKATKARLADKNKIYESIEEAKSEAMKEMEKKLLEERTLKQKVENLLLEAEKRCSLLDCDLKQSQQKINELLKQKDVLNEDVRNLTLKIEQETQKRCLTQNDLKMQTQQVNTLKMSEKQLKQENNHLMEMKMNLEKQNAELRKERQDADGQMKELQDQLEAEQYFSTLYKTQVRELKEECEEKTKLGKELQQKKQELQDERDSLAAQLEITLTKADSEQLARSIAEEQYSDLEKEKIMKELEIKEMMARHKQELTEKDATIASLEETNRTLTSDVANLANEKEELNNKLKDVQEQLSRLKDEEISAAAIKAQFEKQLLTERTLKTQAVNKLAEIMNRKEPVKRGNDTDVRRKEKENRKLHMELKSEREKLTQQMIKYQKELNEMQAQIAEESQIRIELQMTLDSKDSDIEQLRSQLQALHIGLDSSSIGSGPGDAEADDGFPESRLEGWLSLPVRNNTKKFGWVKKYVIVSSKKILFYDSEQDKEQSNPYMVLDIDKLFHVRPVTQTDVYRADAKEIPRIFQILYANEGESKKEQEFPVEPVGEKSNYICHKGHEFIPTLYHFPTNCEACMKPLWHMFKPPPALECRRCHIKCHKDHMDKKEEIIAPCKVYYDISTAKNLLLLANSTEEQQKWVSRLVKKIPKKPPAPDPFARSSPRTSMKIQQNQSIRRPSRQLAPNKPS
Chain of Ribosomal protein S6 kinase alpha-1 (Homo sapiens) (Q15418 whole entry): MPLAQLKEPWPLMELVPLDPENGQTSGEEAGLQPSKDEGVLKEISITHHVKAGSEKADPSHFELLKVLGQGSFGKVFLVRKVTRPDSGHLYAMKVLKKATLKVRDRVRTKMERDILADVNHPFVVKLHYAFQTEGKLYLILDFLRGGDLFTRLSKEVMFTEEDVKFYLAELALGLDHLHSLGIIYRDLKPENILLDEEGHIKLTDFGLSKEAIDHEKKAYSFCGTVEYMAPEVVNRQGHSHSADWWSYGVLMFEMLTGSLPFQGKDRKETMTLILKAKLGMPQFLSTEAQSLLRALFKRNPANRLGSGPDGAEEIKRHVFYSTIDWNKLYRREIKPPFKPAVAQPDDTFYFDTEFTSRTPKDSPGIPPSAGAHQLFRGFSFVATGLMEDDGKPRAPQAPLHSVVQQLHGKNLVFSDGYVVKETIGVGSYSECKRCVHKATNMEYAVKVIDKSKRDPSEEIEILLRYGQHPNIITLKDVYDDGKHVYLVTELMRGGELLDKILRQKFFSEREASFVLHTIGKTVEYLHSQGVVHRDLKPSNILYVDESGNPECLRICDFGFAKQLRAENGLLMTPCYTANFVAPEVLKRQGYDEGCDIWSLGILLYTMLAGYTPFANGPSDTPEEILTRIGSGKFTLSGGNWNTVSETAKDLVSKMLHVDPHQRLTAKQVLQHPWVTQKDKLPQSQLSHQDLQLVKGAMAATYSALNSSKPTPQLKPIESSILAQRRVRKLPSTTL

SMILES | inhibition [1] | inhibition [2] | inhibition [3] | inhibition [4] | inhibition [5] | inhibition [6] | inhibition [7] | inhibition [8] | inhibition [9] | inhibition [10] | inhibition [11] | inhibition [12] | inhibition [13] | inhibition [14] | inhibition [15] | inhibition [16] | inhibition [17] | inhibition [18] | inhibition [19] | inhibition [20]
NS(=O)(=O)c1ccc(N/N=C2\C(=O)Nc3cccc(CCc4ccncc4)c32)cc1 | 0.82% | 0.3% | 0.91% | 0.22% | -0.46% | -0.44% | -0.5% | 0.12% | 0.09% | 0.65% | 1.51% | 0.96% | 1.68% | 2.2% | 1.84% | 2.02% | 2.03% | 2.79% | 7.37% | 3.11%
COC(=O)Nc1nc2cc(Oc3ccc(NC(=O)Nc4ccccc4)cc3)ccc2[nH]1 | 2.45% | 2.48% | 2.79% | 0.72% | 2.97% | 1.5% | 1.55% | 2.09% | 3.93% | 2.24% | 6.47% | 8.68% | 17.2% | 1.66% | 4.06% | 2.3% | 3.56% | 1.67% | 1.89% | 1.27%
CN1CCC(C(=O)Nc2n[nH]c3nc(-c4ccc(O)cc4)c(Br)cc23)CC1 | 4.6% and 3.02% | 1.49% and 1.43% | 3.3% and 2.68% | 2.6% and 0.38% | 8.03% and 6.39% | 2.67% and 0.36% | 8.41% and 4.33% | 3.06% and 1.23% | 6.6% and 1.62% | 1.28% and -0.29% | 2.13% and -0.83% | 3.65% and -0.14% | 7.61% and 0.92% | 2.66% and 0.77% | 5.58% and 0.84% | 2.78% and 0.04% | 6.6% and 1.92% | 3.56% and 2.99% | 7.9% and 6.17% | 2.77% and 0.98%
CN1CCC(n2cnc(-c3ccc(F)cc3)c2-c2ccnc(NCCO)n2)CC1 | 14.8% | 6.16% | 11% | 1.3% | 4.89% | 2.55% | 5.54% | 3.06% | 5.03% | 0.7% | 4.39% | 3.23% | 8.52% | 1.81% | 6.04% | 0.9% | 3.09% | 3.09% | 4.29% | 1.56%
